# According to PubChem BioAssay AID999 (SRMLSC, 2007):
# Unmarked numbers belong to inactive results. Active and inactive are the calls of the source.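 The calls were made as follows: active = viability at or below 21.59%, 3 SD under the median of tested compounds; inactive = the rest.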
# Assay: growth suppression of PTEN-null HCT116 cells, cell-based, validation, diverse DP compound set (AID 999);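 also: 100% = median luminescence of untreated cell control wells and 0% = no signal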
# Details: CellTiter-Glo, 60 h, at 10 µM, active compounds read low
row,Structure (SMILES),viability
1,Nc1c2c(nc3ccccc13)CCCC2,107%
2,COc1ccc(-c2cc(C(=O)O)no2)cc1,97.7%
3,O=c1c2ccccc2nc2n1CCc1c-2[nH]c2ccccc12,93.4%
4,C=CC1(C)CC(=O)C2(O)C(C)(O1)C(OC(C)=O)C(O)C1C(C)(C)CCC(O)C12C (stereo unspecified),85.5%
5,O=C(O)c1cc([N+](=O)[O-])ccc1NCCCc1ccccc1,94.2%
6,C/C(=C\CNc1ncnc2c1ncn2[C@@H]1O[C@H](CO)[C@@H](O)[C@H]1O)CO,91.5%
7,COc1ccc2nc(S(=O)Cc3ncc(C)c(OC)c3C)[nH]c2c1 (stereo unspecified),92.7%
8,CC1(C)[C@@H](O[C@H]2O[C@H](C(=O)O)[C@@H](O)[C@H](O)[C@H]2O[C@@H]2O[C@H](C(=O)O)[C@@H](O)[C@H](O)[C@H]2O)CC[C@]2(C)[C@H]3C(=O)C=C4[C@@H]5C[C@@](C)(C(=O)O)CC[C@]5(C)CC[C@@]4(C)[C@]3(C)CC[C@@H]12,103%
9,CCC(C)C(O)C(C)C(=O)C(C)/C=C(\C)CC(C)C1OC(=O)C1CC (stereo unspecified),97.1%
10,O=c1[nH]c(=O)n(C2CCCO2)cc1F (stereo unspecified),101%
11,NCCNS(=O)(=O)c1cccc2c(Cl)cccc12,94.3%
12,CCC[C@@H]1C[C@@H](C(=O)NC(C(C)Cl)[C@H]2O[C@H](SC)[C@H](O)[C@@H](O)[C@H]2O)N(C)C1 (stereo partly specified),100%
13,NC(=NCc1ccccc1)NC(=O)c1nc(Cl)c(N)nc1N,77.3%
14,C/C=C1/C2C=C(C)CC1(N)c1ccc(=O)[nH]c1C2 (stereo unspecified),93.8%
15,Nc1nc2ncc(CNc3ccc(C(=O)NC(CCC(=O)O)C(=O)O)cc3)nc2c(=O)[nH]1 (stereo unspecified),99.5%
16,Nc1ccn([C@H]2CC[C@@H](CO)O2)c(=O)n1,93.9%

row,Structure (SMILES),viability
1,O=C(O)c1ccccc1O,98.7%
2,C[C@@H]1CC2C3CCC4=CC(=O)C=CC4(C)[C@@]3(F)[C@@H](O)CC2(C)[C@@]1(O)C(=O)CO (stereo partly specified),105%
3,O=C(c1ccccc1)c1ccccc1,100%
4,CCOC(=O)c1ncn2c1CN(C)C(=O)c1cc(F)ccc1-2,95.3%
5,CCOC(=O)c1c(N)sc(C)c1-c1ccccc1,105%
6,CC(C)=CCC[C@](C)(O[C@@H]1O[C@H](CO)[C@@H](O)[C@H](O)[C@H]1O)[C@H]1CC[C@]2(C)[C@@H]1[C@H](O)C[C@@H]1[C@@]3(C)CC[C@H](O[C@@H]4O[C@H](CO)[C@@H](O)[C@H](O)[C@H]4O[C@@H]4O[C@H](CO)[C@@H](O)[C@H](O)[C@H]4O)C(C)(C)[C@@H]3[C@@H](O)C[C@]12C,92%
7,CO/N=C(\C(=O)N[C@@H]1C(=O)N2C(C(=O)O)=C(COC(C)=O)CS[C@H]12)c1csc(N)n1,89.4%
8,C=C(CCC12O[C@H](C(=O)O)[C@@](O)(C(=O)O)[C@](C(=O)O)(O1)[C@H](OC(=O)/C=C/[C@@H](C)C[C@@H](C)CC)[C@H]2O)[C@@H](OC(C)=O)[C@H](C)Cc1ccccc1,98.3%
9,C[C@H]1c2cccc(O)c2C(O)=C2C(=O)[C@]3(O)C(O)=C(C(N)=O)C(=O)[C@@H](N(C)C)[C@@H]3[C@@H](O)[C@@H]21,90.5%
10,Cc1cc(CC(=O)O)n(C)c1C(=O)c1ccc(Cl)cc1,95.5%
11,C[C@@H]1CC[C@]2(C(=O)O)CC[C@]3(C)C(=CCC4[C@@]5(C)C[C@@H](O)[C@H](O)[C@@](C)(CO)C5CC[C@]43C)C2[C@H]1C (stereo partly specified),94.3%
12,COC(=O)Nc1nc2ccc(C(=O)c3cccs3)cc2[nH]1,50.2%
13,c1ccc2nc3ccccc3cc2c1,99.8%
14,CCCC[C@@H](C=O)NC(=O)[C@H](CC(C)C)NC(=O)[C@H](CC(C)C)NC(C)=O,15.1% (active)
15,CNCCC(Oc1ccc(C(F)(F)F)cc1)c1ccccc1 (stereo unspecified),85.8%
